About 83,000 compounds went through this panel and 20% of them were active in at least one assay; those are over-represented in the sample as a whole.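 Assay: single dose, 48 h. Readout: percent growth (0 = no net growth; negative = cell death). Active: <10.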 Values without a mark were called inactive. Calls of active or inactive are those of the source.

Among the test systems are HCT-15 colon; HT29 colon; SNB-75 CNS; SNB-19 CNS; U251 CNS; PC-3 prostate; SK-MEL-5 melanoma; UACC-62 melanoma; LOX IMVI melanoma; SK-MEL-28 melanoma; SK-MEL-2 melanoma; EKVX NSCLC; SN12C renal; UO-31 renal; TK-10 renal; CAKI-1 renal; A498 renal; CCRF-CEM leukemia; MOLT-4 leukemia; ACHN renal.
Assay in all cases: NCI-60 one-dose screen, 48 h (100 = growth as untreated, 0 = no growth, -100 = all killed)
Holding throughout (details): 10 µM unless noted

Turning to `COc1ccc(Cn2nc3c(c2-c2cc(OC)c(OC)c(OC)c2)-c2oncc2CC3)cc1`, the growth is 73.2% in the assay with HCT-15 colon; 90.4% in the assay on HT29 colon; 62.6% in the assay with SNB-75 CNS; 91.4% in the assay on SNB-19 CNS; 94.4% with U251 CNS; 80.6% with PC-3 prostate. Further, the growth in the assay with SK-MEL-5 melanoma is 70.9%; in the assay on UACC-62 melanoma, 86.1%; with LOX IMVI melanoma, 80.9%; with SK-MEL-28 melanoma it was 91.1%; with SK-MEL-2 melanoma, 103%; with EKVX NSCLC, 85.6%. In addition, the growth in the assay on SN12C renal is 93.5%; in the assay with UO-31 renal, 65.8%; in the assay on TK-10 renal, 96.2%; in the assay on CAKI-1 renal, 65.2%; with A498 renal it was 80.3%; in the assay with CCRF-CEM leukemia, 103%. Also, in the assay on MOLT-4 leukemia, the growth was 77.9%.

For the compound `O=C1CCCN1c1cccc2cccnc12`, the growth was 101% with HCT-15 colon; 103% in the assay on HT29 colon; 83.1% in the assay on SNB-75 CNS; 91% with SNB-19 CNS; 96.4% with U251 CNS; 107% with PC-3 prostate. Also, the growth in the assay on SK-MEL-5 melanoma was 99.1%; with UACC-62 melanoma it was 104%; in the assay with LOX IMVI melanoma, 95.6%; in the assay on SK-MEL-28 melanoma it was 113%; with SK-MEL-2 melanoma, 104%; in the assay on EKVX NSCLC, 91.5%. In addition, the growth is 102% with SN12C renal; 81.2% in the assay on UO-31 renal; 88.5% with TK-10 renal; 91.9% in the assay with CAKI-1 renal; 107% in the assay on CCRF-CEM leukemia; 102% in the assay with MOLT-4 leukemia.

On to `O=C(Nc1cccc(C2=NCCN2)c1)c1ccc(OCCCOc2ccc(C(=O)Nc3cccc(C4=NCCN4)c3)cc2)cc1`, for which the growth is 90.7% in the assay with HCT-15 colon; 12.9% with HT29 colon; -1.39% (active) with SNB-75 CNS; 14.9% with SNB-19 CNS; 24.8% in the assay on U251 CNS; 29.8% in the assay on PC-3 prostate. Further, the growth is 2.98% (active) in the assay with SK-MEL-5 melanoma; -10.5% (active) in the assay with UACC-62 melanoma; -33.4% (active) in the assay with LOX IMVI melanoma; -67.4% (active) in the assay on SK-MEL-28 melanoma; -47.3% (active) with SK-MEL-2 melanoma; 69.4% in the assay on EKVX NSCLC. In addition, the growth in the assay on SN12C renal was 23.6%; with UO-31 renal it was 85.7%; in the assay on TK-10 renal, 81.5%; in the assay on CAKI-1 renal, 65.1%; with CCRF-CEM leukemia, 33.5%; with MOLT-4 leukemia it was 25.4%.

In the case of `NC(=S)N/N=C(/c1ccccc1)c1ccccc1N`, the growth in the assay with HCT-15 colon is 84.7%; with HT29 colon it was 54.8%; in the assay on SNB-75 CNS, 101%; with SNB-19 CNS, 101%; with U251 CNS, 95.6%; in the assay with PC-3 prostate, 67.3%. Besides, the growth in the assay on SK-MEL-5 melanoma is 92.3%; in the assay on UACC-62 melanoma, 93.9%; in the assay with LOX IMVI melanoma, 96.1%; with SK-MEL-28 melanoma it was 109%; with SK-MEL-2 melanoma it was 103%; with EKVX NSCLC it was 66.1%. The growth in the assay on SN12C renal is 85%; in the assay on UO-31 renal, 62.8%; in the assay on TK-10 renal, 103%; with CAKI-1 renal, 80.9%; in the assay with CCRF-CEM leukemia, 60.2%; in the assay on MOLT-4 leukemia it was 52.7%.

`COc1ccc(-c2cnnc3c(-c4cccc(C(F)(F)F)c4)cnn23)cc1`: the growth in the assay with HCT-15 colon is 68.3%; with HT29 colon, 63.6%; with SNB-75 CNS, -26.9% (active); with SNB-19 CNS it was 50.4%; with U251 CNS, 17.5%; with PC-3 prostate, 63.2%. Moreover, the growth with SK-MEL-5 melanoma is 5.82% (active); in the assay on UACC-62 melanoma it was 62.6%; with LOX IMVI melanoma, 75.4%; in the assay with SK-MEL-28 melanoma it was 56.1%; with SK-MEL-2 melanoma it was 54.6%; in the assay on EKVX NSCLC it was 30.6%. Besides, the growth in the assay on SN12C renal is 49.8%; with UO-31 renal, 57.6%; in the assay with TK-10 renal it was 21%; in the assay with CAKI-1 renal, -31.8% (active); with A498 renal, 78.6%; in the assay on CCRF-CEM leukemia, 61.2%. Besides, the growth in the assay on MOLT-4 leukemia is 89.2%.

In the case of `Cc1ccccc1-c1cc(Cc2ccc(F)cc2)c(=O)[nH]n1`, the growth is 110% in the assay with HCT-15 colon; 117% in the assay on HT29 colon; 101% in the assay on SNB-75 CNS; 88.2% with SNB-19 CNS; 106% with U251 CNS; 116% with PC-3 prostate. The growth in the assay with SK-MEL-5 melanoma is 98.3%; in the assay with UACC-62 melanoma, 99.6%; in the assay with LOX IMVI melanoma it was 98.9%; with SK-MEL-28 melanoma, 118%; in the assay on SK-MEL-2 melanoma, 122%; with EKVX NSCLC, 81.8%. The growth in the assay with SN12C renal is 148%; in the assay with UO-31 renal, 70.5%; in the assay on TK-10 renal, 122%; in the assay with CAKI-1 renal, 54.4%; in the assay with A498 renal it was 117%; with CCRF-CEM leukemia, -50.9% (active). Further, the growth with MOLT-4 leukemia was 58.1%.

With `CCOC(=O)N1CCc2c(sc3nc4nc[nH]n4c(=O)c23)C1`, the growth is 102% with HCT-15 colon; 100% with HT29 colon; 89.4% in the assay with SNB-75 CNS; 106% with SNB-19 CNS; 100% in the assay on U251 CNS; 92.7% with PC-3 prostate. Also, the growth in the assay with SK-MEL-5 melanoma was 104%; with UACC-62 melanoma, 98.8%; with LOX IMVI melanoma, 94.6%; with SK-MEL-28 melanoma, 115%; in the assay on SK-MEL-2 melanoma it was 96.6%; with EKVX NSCLC, 92.4%. For the same compound, the growth in the assay with SN12C renal is 97.3%; with UO-31 renal, 81.9%; with TK-10 renal, 105%; in the assay with ACHN renal, 103%; with A498 renal, 82.3%; in the assay with CCRF-CEM leukemia it was 97.8%. In addition, the growth in the assay with MOLT-4 leukemia was 100%.

Regarding `COc1ccc2c(/C=C3/C(=O)NC(=S)NC3C)cc(=O)oc2c1` (centres undefined), the growth was 103% in the assay on HCT-15 colon; 88.8% with HT29 colon; 87.3% with SNB-75 CNS; 102% in the assay on SNB-19 CNS; 94.2% in the assay on U251 CNS; 78.6% in the assay with PC-3 prostate. Further, the growth in the assay with SK-MEL-5 melanoma was 99.4%; in the assay on UACC-62 melanoma it was 96.8%; in the assay with LOX IMVI melanoma it was 95.3%; in the assay with SK-MEL-28 melanoma, 109%; in the assay with SK-MEL-2 melanoma it was 86.8%; with EKVX NSCLC it was 101%. Besides, the growth with SN12C renal is 97.7%; with UO-31 renal, 88.3%; with TK-10 renal, 93.5%; with ACHN renal, 108%; with A498 renal, 91.5%; in the assay on CCRF-CEM leukemia, 93.2%. The growth in the assay on MOLT-4 leukemia is 90.5%.

Values taken from PubChem BioAssay (NCI).
